Screening data (PubChem)
The list is not random: actives were taken first. Their share in the collection is about 21%.
NS1 function inh = influenza NS1 inhibition; hit rate 0.4% among 270,000; Potency, µM (doses to about 46.1 µM), without a hit: at the top dose activity, positive = more growth; AID 2326; calls by dose curve; note: potency is the fitted concentration of half-maximal effect; actives are rising curves; nearly all actives have a fitted effect of over 50% in size
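Recovery from NS1-induced slow growth read by OD600 in budding yeast switched to galactose assay medium (pH 6.0, -URA) at 1:100 dilution. Compound 23 nl per well; the matching strain lacking NS1 serves as control.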
Sm TGR block = blocks Schistosoma mansoni thioredoxin glutathione reductase | Q962Y6 | AID 485364 | purified TGR, DTNB reduction, TNB absorbance 405 nm | Potency, µM (doses to about 114 µM), without a hit: at the highest dose activity change, negative = inhibition, most hits filed as inhibitors | hit rate 3% among 360,000; note: potency is the fitted concentration of half-maximal effect; % is set by controls: 0 for no effect and ±100 for the full control effect; nearly all actives have a fitted effect of over 60% in size
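TGR 20 nM + NADPH 100 uM (dispensed conc.), cpd preinc 15 min RT; start with NADPH (500 uM addition) then DTNB (15 mM addition). Kinetic TNB absorbance, 405 nm filter. Four-parameter Hill fit across titration.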
Shiga toxin inh = Shiga toxin inhibition. Vero cells, Shiga toxin protein synthesis inhibition reporter. inhibition, % at 38.7 µM. hit rate 9.2% among 290,000. AID 2315; in the data active = inhibition mostly above about 28%, no sharp cut-off; inactive = mostly below about 43%; note: 0% is about no effect
Pf growth 96h = inhibits malaria parasite growth, 96 h. P. falciparum luciferase reporter growth, 96 h. Potency, µM (series often up to 28.7 µM), without a hit: at the highest dose activity change, negative = inhibition, actives largely listed as inhibitors. hit rate 6.9% among 320,000; note: potency is the fitted concentration of half-maximal effect; % is set by controls: 0 for no effect and ±100 for the full control effect
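Parasite growth measured via integrated firefly luciferase reporter in P. falciparum. Infected erythrocytes at 2% hematocrit, 0.05% parasitemia final were treated 96 hours at 37 C under 5% CO2, and luminescence was read.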
Pf growth 48h = inhibits P. falciparum growth in the first generation, 48 h; hit rate 5.9% among 310,000; P. falciparum luciferase growth in erythrocytes, 48 h; Potency, µM (series often up to 28.7 µM), for the others: top-dose activity change, negative = inhibition, actives largely listed as inhibitors; note: potency is the fitted concentration of half-maximal effect; % is set by controls: 0 for no effect and ±100 for the full control effect
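Luciferase-expressing parasites in RBCs, 2% Hct / 0.1% parasitemia final; RPMI 1640 + 0.5% Albumax; 37 C, 5% CO2, one generation; luminescence read-out, lower signal = inhibition.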
Cycloheximide cs = counter-screen hit for Shiga toxin inhibitors, cycloheximide. cell reporter, cycloheximide protein synthesis inhibition counterscreen. max response, %. hit rate 12% among 300,000. AID 2314; in the data active = max response mostly above about 13%, no sharp cut-off; inactive = mostly below about 14%; note: read at 38.3 µM for the half of the compounds with a filed dose; 0% is about no effect
The depositor's hits bear a star; [ ] = dose if it differs, or a comment. Unless noted, calls come from the whole dose curve; as a rule, active = well fitted curve in the direction sought with a large enough effect; inconclusive = small, poorly fitted or top-dose-only effect, or another doubt; inactive = no such curve, though single readings can be large; an effect the other way counts as inactive or inconclusive.

How did NC(=O)[C@@H]1CCCN1C(=O)c1ccc2oc(CCc3ccccc3)nc2c1 do in these assays?
NS1 function inh: 3%; Sm TGR block: -19%; Shiga toxin inh: 40*; Pf growth 96h: 28%; Pf growth 48h: 71%; Cycloheximide cs: 43*

How did COc1cc(CC(=O)OCC(=O)c2c[nH]c3ccccc23)cc(OC)c1OC do in these assays?
Sm TGR block: 3%; Pf growth 96h: 13µM*; Pf growth 48h: 4.1µM*

What do the screens show for `NC(=O)c1cc(S(=O)(=O)Nc2ccc(OC(F)(F)F)cc2)cs1`?
NS1 function inh: 4%; Sm TGR block: 0%; Shiga toxin inh: 19; Pf growth 96h: inconclusive; Pf growth 48h: 13µM*; Cycloheximide cs: -3

What do the screens show for `CCOC(=O)C(=Cc1ccc(-c2ccsc2C(=O)OC)o1)C(=O)OCC`?
NS1 function inh: 1%; Sm TGR block: 2%; Shiga toxin inh: -6; Pf growth 96h: -18%; Pf growth 48h: inconclusive; Cycloheximide cs: -2

What do the screens show for `O=C(CSc1oc(-c2ccco2)nc1S(=O)(=O)c1ccccc1)NCC1CCCO1` (stereo unspecified)?
NS1 function inh: -16%; Sm TGR block: 16µM*; Shiga toxin inh: 9; Pf growth 96h: 4%; Pf growth 48h: -5%; Cycloheximide cs: -1

What do the screens show for `CCOC(=O)c1cc2[nH]c3ccccc3c2[n+](-c2ccc([N+](=O)[O-])cc2)c1C`?
NS1 function inh: 18%; Sm TGR block: 8%; Shiga toxin inh: -13; Pf growth 96h: inconclusive; Pf growth 48h: 2.6µM*; Cycloheximide cs: -3

Results for CCOC(=O)c1c(-c2ccco2)csc1NC(=O)COC(=O)c1cnccn1 ?
Sm TGR block: 7.9µM*; Pf growth 96h: inconclusive; Pf growth 48h: 24%

How did C=CCN1C(=O)CN=C1Nc1ccc(F)cc1 do in these assays?
NS1 function inh: -6%; Sm TGR block: 6%; Shiga toxin inh: -1; Pf growth 96h: inconclusive; Pf growth 48h: 10µM*; Cycloheximide cs: -1

What do the screens show for `CC(=O)c1cccc(NC(=O)COC(=O)C2=COCCO2)c1`?
Sm TGR block: 3%; Shiga toxin inh: 11; Pf growth 96h: 11%; Pf growth 48h: -3%; Cycloheximide cs: 31

Results for CC(=O)CSc1ccc(-c2nc3cc(C)c(C)cc3[nH]2)cn1 ?
NS1 function inh: 2%; Sm TGR block: -12%; Shiga toxin inh: 2; Pf growth 96h: 34%; Pf growth 48h: -3%; Cycloheximide cs: -2

How did CNC[C@H](CC1CCCCC1)NC[C@H](Cc1ccccc1)NCCC12CC3CC(CC(C3)C1)C2 do in these assays?
NS1 function inh: -51%; Sm TGR block: 8%; Shiga toxin inh: -18; Pf growth 96h: 2.1µM*; Pf growth 48h: inconclusive; Cycloheximide cs: -8

Results for CCc1ccc(CNC(=O)c2cc3ccccn3n2)cc1 ?
Sm TGR block: -1%

Results for CCOC(=O)c1c(C)nc(-c2ccccc2)nc1NC(=O)CC ?
NS1 function inh: inconclusive; Sm TGR block: -2%; Shiga toxin inh: 70*; Pf growth 96h: inconclusive; Pf growth 48h: 96%; Cycloheximide cs: 24*

What do the screens show for `Cc1ccc(N(C(C)C(=O)N2CCOCC2)S(C)(=O)=O)cc1C` (stereo unspecified)?
NS1 function inh: 3%; Sm TGR block: 4%; Shiga toxin inh: -9; Pf growth 96h: 9.3µM*; Pf growth 48h: inconclusive; Cycloheximide cs: -4

Results for CCCCCCCn1c(=N)n(CC(=O)c2ccco2)c2ccccc21 ?
NS1 function inh: -1%; Sm TGR block: -17%; Shiga toxin inh: -3; Pf growth 96h: 12µM*; Cycloheximide cs: -3

How did O=C(Nc1ccccc1)OCCOc1cccc(Br)c1 do in these assays?
NS1 function inh: -6%; Sm TGR block: 10%; Shiga toxin inh: 8; Pf growth 96h: inconclusive; Pf growth 48h: 2%; Cycloheximide cs: 2

Results for Cc1c(NC(=O)c2ccc(COc3ccc4ccccc4c3)o2)c(=O)n(-c2ccccc2)n1C ?
NS1 function inh: -6%; Sm TGR block: -27%; Shiga toxin inh: 91*; Pf growth 96h: 15%; Pf growth 48h: inconclusive; Cycloheximide cs: 31*

How did O=C(/C=C/c1c[nH]c2ccccc12)c1ccccc1 do in these assays?
NS1 function inh: -34%; Sm TGR block: 9%; Shiga toxin inh: 115*; Pf growth 96h: 331%; Pf growth 48h: 370%; Cycloheximide cs: 69*

Results for COc1ccc(N2C(=O)NC(=O)/C(=C\c3cn(C)c4ccccc34)C2=O)cc1 ?
NS1 function inh: 4%; Sm TGR block: inconclusive; Shiga toxin inh: -9; Pf growth 96h: -20%; Pf growth 48h: 7%; Cycloheximide cs: -2

Results for Cc1cc(C)c(NC(=O)CCS(=O)(=O)c2cc3c(cc2Cl)NC(=O)CO3)c(C)c1 ?
Sm TGR block: 2%

Results for O=[N+]([O-])c1cccc2nc(-c3ccccc3)c(-c3ccccc3)nc12 ?
NS1 function inh: 2%; Sm TGR block: 14%; Shiga toxin inh: 12; Pf growth 96h: -4%; Pf growth 48h: -15%; Cycloheximide cs: -1

How did Cc1cccc(-n2c(SCC(=O)N3CC(=O)Nc4ccccc43)nc3ccccc3c2=O)c1 do in these assays?
NS1 function inh: 2%; Shiga toxin inh: 3; Pf growth 96h: inconclusive; Pf growth 48h: 13µM*; Cycloheximide cs: -1

How did O=Cc1c(NCc2ccccc2Cl)c2ccccc2[nH]c1=O do in these assays?
NS1 function inh: -37%; Sm TGR block: -7%; Shiga toxin inh: -8; Pf growth 96h: inconclusive; Pf growth 48h: 9%; Cycloheximide cs: -4

What do the screens show for `COc1ccc(OC)c(NC(=O)c2cc3sccc3n2C)c1`?
NS1 function inh: -48%; Sm TGR block: 1%; Shiga toxin inh: 29; Pf growth 96h: 3%; Pf growth 48h: 27%; Cycloheximide cs: 6

Results for CC1CCCCC1NC(=O)c1cn(C)c2ccc(S(=O)(=O)N3CCCC3)cc2c1=O (stereo unspecified) ?
NS1 function inh: 6%; Sm TGR block: -10%; Shiga toxin inh: -13; Pf growth 96h: 1%; Pf growth 48h: 8.3µM*; Cycloheximide cs: -3

What do the screens show for `CCn1ccc(C(=O)Nc2cccc(Cl)c2)n1`?
NS1 function inh: -7%; Sm TGR block: -1%; Shiga toxin inh: 106*; Pf growth 96h: inconclusive; Pf growth 48h: 494%; Cycloheximide cs: 36*

What do the screens show for `O=C(Nc1ccc(Br)cc1)c1ccc(F)c(S(=O)(=O)N2CCCc3ccccc32)c1`?
Sm TGR block: -5%

What do the screens show for `CCCCn1c(N)c(N(CC(C)C)C(=O)CCNC(=O)c2ccccc2Cl)c(=O)[nH]c1=O`?
Sm TGR block: -4%; Pf growth 96h: -16%; Pf growth 48h: inconclusive

What do the screens show for `O=C(Nc1cccc(OC(=O)c2cccnc2)c1)c1cccnc1`?
NS1 function inh: -21%; Sm TGR block: -20%; Shiga toxin inh: -8; Pf growth 96h: inconclusive; Pf growth 48h: -15%; Cycloheximide cs: 19

Results for CC1(C)CC(=O)c2cnc(N3CCc4ccccc4C3)nc2C1 ?
NS1 function inh: 0%; Sm TGR block: 7%; Shiga toxin inh: 89*; Pf growth 96h: 0%; Pf growth 48h: 118%; Cycloheximide cs: 24*
